Assay outcomes as filed in PubChem.
A selection: hits, their analogues and other compounds. The true share with any hit is near 19%.
DT40 TDP1 CPT: qHTS for Inhibitors of human tyrosyl-DNA phosphodiesterase 1 (TDP1): qHTS in cells in presence of CPT; chicken DT40 Tdp1-/-;hTDP1 cells + 20 nM CPT, ATP luminescence, 48 h; Potency, µM (titrated, usually from 46.2 µM), actives largely listed as inhibitors; actives 12% (n = 420,000); further: nearly all actives have a fitted effect of over 55% in size
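Chicken DT40 Tdp1-/- cells complemented with human TDP1, 400 cells/well, exposed to compounds plus 20 nM camptothecin for at least 48 h at 37 C; viability read as ATP content by CellTiter-Glo luminescence.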
HT1080NT lethal: qHTS for induction of synthetic lethality in tumor cells producing 2HG: qHTS for the HT-1080-NT fibrosarcoma cell line. HT-1080-NT fibrosarcoma viability, CellTiter-Glo ATP luminescence, 48 h. Potency, µM (doses to about 46.1 µM), usual class: cytotoxic. actives 1.6% (n = 360,000);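 further: NT is the 2HG producing partner of a matched IDH1 knockdown line; nearly all actives have a fitted effect of over 55% in size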
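Viability of the 2HG-overproducing fibrosarcoma line after 48 hours of compound exposure at 37 degrees C was determined by luminescence with CellTiter-Glo, and concentration-effect curves were then fitted and categorized.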
IL-1B inflam inh: qHTS for Inhibitors of Inflammasome Signaling: IL-1-beta AlphaLISA Primary Screen | THP-1 LPS/ATP IL-1B secretion, AlphaLISA, 16 h; active compounds read low | AID 743279, 2014 | activity change, % at 57.5 µM | actives 4.7% (n = 360,000); in the data active means activity change below about -50%; inconclusive means mostly about -30% to -49%
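Secreted IL-1B measured by AlphaLISA bead assay after 16 h compound exposure of THP-1 cells; compounds (final up to 57.5 uM) added 1 h before LPS (250 ng/mL) and ATP (1.25 mM) stimulation; lower signal means less secretion.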
HT1080 IDH1KD tx: qHTS for induction of synthetic lethality in tumor cells producing 2HG: qHTS for the HT-1080-IDH1KD cell line. HT-1080 IDH1 knockdown viability, ATP luminescence, 48 h. actives 2% (n = 360,000). Potency, µM (highest dose often 46.1 µM), hits mostly cytotoxic. AID 686971, 2013
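IDH1KD HT-1080 cells, 750/well, RPMI + 5% FBS; compound pinned after 2 h settling; 48 h, 37 °C; CellTiter-Glo luminescence; % activity normalised to DMSO and no-cell wells; curves fitted, classed by r2 and efficacy.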
TDP1 cell noCPT: qHTS for Inhibitors of human tyrosyl-DNA phosphodiesterase 1 (TDP1): qHTS in cells in absence of CPT; AID 686978, 2013; actives 15% (n = 420,000); DT40 Tdp1-/- hTDP1 cells, no CPT, ATP luminescence, 48 h; Potency, µM (series often up to 46.2 µM), usual class: inhibitors; further: nearly all actives have a fitted effect of over 55% in size
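Cells were dispensed at 400 per well, compounds added by pin tool, plates incubated ≥48 hr at 37 °C, then CellTiter-Glo added for 30 min at room temperature before luminescence reading. Line: DT40 Tdp1-/- complemented with hTDP1; camptothecin omitted.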
Large screens that a line does not name were inactive. Unless noted, the call rests on the fitted dose curve; in most records, active means well fitted curve in the direction sought with a large enough effect; inconclusive means small, poorly fitted or top-dose-only effect, or another doubt; inactive means no such curve, though single readings can be large; an effect the other way counts as inactive or inconclusive.

COc1cccc(Cn2c(=O)c(-c3ccc(Cl)cc3)nc3cnc(OC)nc32)c1	none (no result: HT1080NT lethal, IL-1B inflam inh, HT1080 IDH1KD tx)
Cc1ccc(N(C(C)C(=O)Nc2cc(Cl)ccc2Oc2ccccc2)S(C)(=O)=O)cc1 (stereo not drawn)	DT40 TDP1 CPT inconclusive, HT1080NT lethal inconclusive, IL-1B inflam inh -69, TDP1 cell noCPT inconclusive
COc1ccc(NC(=O)C2CCCN(S(=O)(=O)c3ccc(F)cc3)C2)cc1 (stereo not drawn)	DT40 TDP1 CPT 14.6µM, TDP1 cell noCPT 14.6µM (no result: HT1080NT lethal, IL-1B inflam inh, HT1080 IDH1KD tx)
Cc1cccc(NC(=O)c2nc[nH]c2C(=O)N[C@@H](C)CO)c1	none (no result: IL-1B inflam inh)
Cc1ccc(S(=O)(=O)CCC(=O)c2ccc(O)cc2O)cc1	DT40 TDP1 CPT 1.8µM, TDP1 cell noCPT 1.2µM
O=C(CNS(=O)(=O)c1cccc2nsnc12)NCc1ccc(Cl)cc1	none
COCCCn1cc(CN2CC(N3CCN(C)CC3)CS2(=O)=O)nn1 (stereo not drawn)	none
COC(=O)c1c(NC(=O)c2cc(=O)c3cc(C)cc(C)c3o2)sc2c1CCC2	none (no result: HT1080NT lethal, IL-1B inflam inh, HT1080 IDH1KD tx)
O=C(Nc1ccc(-c2nc3cccnc3s2)cc1)c1ccc(Br)o1	DT40 TDP1 CPT 12µM, TDP1 cell noCPT 8.2µM
CCCNC(=O)c1oc2ccc3c(c2c1C)C(O)CC(C)(C)O3 (stereo not drawn)	none
COc1cccc(Cn2c(=O)c(-c3cccs3)nc3cnc(Nc4cccc(OC)c4)nc32)c1	none (no result: HT1080NT lethal, IL-1B inflam inh, HT1080 IDH1KD tx)
O=c1[nH]c(Sc2ccc([N+](=O)[O-])cc2[N+](=O)[O-])nc2ccccc12	DT40 TDP1 CPT 3.26µM, HT1080 IDH1KD tx inconclusive, TDP1 cell noCPT 13µM
CN(C)S(=O)(=O)c1cccc(NC(=S)N/N=C/C(c2ccccc2)c2ccccc2)c1	DT40 TDP1 CPT inconclusive, TDP1 cell noCPT 13µM
O=C(CCN1CCCC1Cc1ccccc1)c1ccc2c(c1)OCCO2 (stereo not drawn)	DT40 TDP1 CPT 2.6µM, IL-1B inflam inh -101, HT1080 IDH1KD tx inconclusive, TDP1 cell noCPT 2.3µM
Cc1cc(OCC(=O)Nc2nnc(C3CC3)s2)ccc1[N+](=O)[O-]	none
CCCS(=O)(=O)N1CCC(C(=O)N2CCC(Cc3ccccc3)CC2)CC1	DT40 TDP1 CPT 18µM, TDP1 cell noCPT 21µM
COC(=O)C1=CN(Cc2ccc(C)cc2)C=C(C(=O)OC)C1c1ccc(F)c(F)c1	DT40 TDP1 CPT inconclusive, TDP1 cell noCPT 23.1µM
O=C(CN1CCN(C(=O)c2cccc(F)c2)CC1)NC1CCCCC1	none
COc1cccc(-c2oc3c(c2C#CC2(N)CCCCC2)C(O)CCC3)c1 (stereo not drawn)	DT40 TDP1 CPT 18.4µM, HT1080NT lethal 16.4µM, HT1080 IDH1KD tx inconclusive, TDP1 cell noCPT 18.4µM
CN1CCN/C1=C(/C(Cl)=C(Cl)Cl)[N+](=O)[O-]	DT40 TDP1 CPT 12µM, TDP1 cell noCPT 23µM
O=C(NCCc1ccccc1)C1Cc2c(-c3ccc4c(c3)OCO4)ccnc2O1 (stereo not drawn)	DT40 TDP1 CPT 21µM, HT1080NT lethal inconclusive, HT1080 IDH1KD tx inconclusive, TDP1 cell noCPT 16µM
COc1ccc(NC(=O)c2cn(C)c(=O)c3cc(OC)c(OC)cc23)cc1OC	none
O=C(NCc1ccc(Cl)cc1)N1CCN(C(=O)c2ccccc2)CC1	TDP1 cell noCPT inconclusive
COc1ccc(OC)c(-n2c(-c3ccccc3)n[nH]c2=S)c1	none
Cn1c(=O)[nH]c(=O)c2c1nc(Br)n2CCC(=O)c1ccccc1	DT40 TDP1 CPT inconclusive, TDP1 cell noCPT 16µM
O=C(COc1ccccc1)N(Cc1ccccc1)c1nc(-c2ccccc2)cs1	HT1080NT lethal inconclusive, TDP1 cell noCPT inconclusive
CCc1cc2c(NCc3ccco3)ncnc2s1	DT40 TDP1 CPT 18.4µM, TDP1 cell noCPT 13µM
O=C(NCCc1c[nH]c2ccccc12)C(=O)NCC1OCCCN1S(=O)(=O)c1ccccc1 (stereo not drawn)	TDP1 cell noCPT 16.4µM
COc1ccc(-c2nnc(SCC(=O)NCC3CCCO3)n2C)cc1 (stereo not drawn)	HT1080 IDH1KD tx inconclusive
Cc1ccc(C2=NN(C(=O)C3CCCO3)C(c3ccco3)C2)cc1 (stereo not drawn)	IL-1B inflam inh inconclusive, TDP1 cell noCPT inconclusive
CC(=O)Nc1ccc(-c2ccnc3c2CC(C(=O)NCc2cccc(Cl)c2)O3)cc1 (stereo not drawn)	DT40 TDP1 CPT 3.7µM, HT1080NT lethal inconclusive, HT1080 IDH1KD tx 1.6µM, TDP1 cell noCPT 2.3µM
O=C(Nc1ccc2snnc2c1)Nc1cccc2ccccc12	DT40 TDP1 CPT 23.1µM, HT1080NT lethal inconclusive, HT1080 IDH1KD tx inconclusive, TDP1 cell noCPT inconclusive
Cc1ccc(C(C)C)c2c1C(c1ccc3c(c1)OCO3)CC(=O)O2 (stereo not drawn)	TDP1 cell noCPT inconclusive
CCOc1ccc(Oc2ccccc2NC(=O)CCc2nc3ccccc3c(=O)[nH]2)cc1	DT40 TDP1 CPT 23µM, TDP1 cell noCPT 21µM
Cc1cccc(OCCSc2nc3ncnc(N)c3[nH]2)c1	DT40 TDP1 CPT inconclusive
CCc1nnc(NC(=O)c2nc(SCc3ccccc3F)ncc2Cl)s1	none (no result: HT1080NT lethal, IL-1B inflam inh, HT1080 IDH1KD tx)
COC(=O)c1[nH]c2ccccc2c1NC(=O)CN1CCN(C/C=C/c2ccccc2)CC1	DT40 TDP1 CPT 25.9µM, HT1080NT lethal inconclusive, IL-1B inflam inh -76.0, HT1080 IDH1KD tx inconclusive, TDP1 cell noCPT inconclusive
COc1ccc(CN2CCN(Cc3ccccc3C(F)(F)F)CC2)c(OC)c1	DT40 TDP1 CPT inconclusive, HT1080NT lethal inconclusive, HT1080 IDH1KD tx inconclusive, TDP1 cell noCPT 16µM
COc1ccc2cc(CN(CC3CCCO3)C(=S)NCc3ccco3)c(=O)[nH]c2c1 (stereo not drawn)	TDP1 cell noCPT inconclusive
COc1ccc(OCc2cc(=O)[nH]c3ccccc23)cc1	none
CCOc1ccc2[nH]c(=O)c(CN(Cc3ccccc3)C(=O)N3CCCC3)cc2c1	DT40 TDP1 CPT 20.6µM, TDP1 cell noCPT inconclusive
O=NN(CCF)C(=O)NC1CCS(=O)(=O)CC1	DT40 TDP1 CPT inconclusive, TDP1 cell noCPT inconclusive
O=C(O)C1CCC(c2ccc(-c3ccccc3)cc2)CC1 (stereo not drawn)	none
CC(C)CCN(C(=O)CCSc1ccc(F)cc1)c1c(N)n(Cc2ccccc2)c(=O)[nH]c1=O	DT40 TDP1 CPT inconclusive, TDP1 cell noCPT inconclusive
